This passage reports growth inhibition results from PubChem BioAssay (NCI).

This is part of a sample that, as a whole, favours compounds with a hit. Of some 79,000 tested, about 15% had one in any assay. Values without a mark were called inactive. Activity calls are given as the source filed them. Cut-off read from the data, not from the text of the source: active = growth inhibition above about 70%; inactive = the rest.

Experiment [1] is described as follows: NCI Yeast Anticancer Drug Screen. Data for the rad50 strain (AID 155).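 Note: 0% = growth of vehicle-only cultures of the same strain.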 The settings on record: S. cerevisiae rad50 strain growth inhibition; at 50.0 µM; active compounds read high. The gist of the method:
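Compounds were tested on a yeast strain with an engineered DNA damage repair alteration; the reported value is growth inhibition normalised to vehicle treatment.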

Experiment [2] can be described thus: NCI Yeast Anticancer Drug Screen. Data for the mec2-1 strain (AID 157). The following applies: S. cerevisiae mec2-1 strain, at 50.0 µM, active compounds read high. The gist of the method: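 Test agents were screened against the mec2-1 yeast strain, with defined DNA repair or cell cycle alteration. Growth was scored as inhibition against vehicle-only controls.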
A short description of experiment [3]: NCI Yeast Anticancer Drug Screen. Data for the sgs1 mgt1 strain (AID 161).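 Note: 0% = growth of cultures given vehicle only.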 The settings on record: S. cerevisiae sgs1 mgt1 strain, at 50.0 µM, active compounds read high. In outline: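 Inhibition of yeast growth, normalised to vehicle-treated controls, is reported for a strain bearing genetic alterations in DNA damage repair.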
Experiment [4] in a line: NCI Yeast Anticancer Drug Screen. Data for the cln2 rad14 strain (AID 165).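 Note: 0% = growth equal to vehicle treated cultures.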 The following applies: S. cerevisiae cln2 rad14 strain, at 50.0 µM, active compounds read high. The gist of the method:
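Growth of compound-exposed yeast (cln2 rad14 genotype) measured and expressed as inhibition relative to vehicle.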

Experiment [5] is described as follows: NCI Yeast Anticancer Drug Screen. Data for the bub3 strain (AID 167). The following applies: S. cerevisiae bub3 mutant strain, at 50.0 µM, active compounds read high. The gist of the method:
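Growth of a checkpoint-deficient yeast mutant is measured after compound exposure. Values represent inhibition relative to vehicle.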

Experiment [6] is described as follows: NCI Yeast Anticancer Drug Screen. Data for the mlh1 rad18 strain (AID 175). The following applies: S. cerevisiae mlh1 rad18 strain growth inhibition; at 50.0 µM; active compounds read high. In outline:
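In this whole-cell yeast screen, a strain with altered DNA damage repair is challenged with compound, and its growth is measured against matched vehicle-treated controls.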

Take `CCCCCCCCCCCCCCCC(=O)OCC1OC(OC2(COC(=O)CCCCCCCCCCCCCCC)OC(COC(=O)CCCCCCCCCCCCCCC)C(OC(=O)CCCCCCCCCCCCCCC)C2OC(=O)CCCCCCCCCCCCCCC)C(OC(=O)CCCCCCCCCCCCCCC)C(OC(=O)CCCCCCCCCCCCCCC)C1OC(=O)CCCCCCCCCCCCCCC` (stereo not given): the growth inhibition in experiment [1] was -6.25%; in experiment [2] it was -26%; in experiment [3], -34.1%; in experiment [4], -14.7%; in experiment [5], -13.9%; in experiment [6] it was -6%.

For `NC(N)=NOCC(=O)O`, the growth inhibition in experiment [1] was -7.2%; in experiment [2] it was -14.7%; in experiment [3] it was -8.85%; in experiment [4] it was -42.5%; in experiment [5], 3.95%; in experiment [6], -16.1%.

`CCCCOCN(COCCCC)CC(C)(C)C`: the growth inhibition in experiment [1] was 20.9%; in experiment [2], 14.7%; in experiment [3] it was -10.8%; in experiment [4], 14.7%; in experiment [5], 19.4%; in experiment [6], 19.3%.

For the compound `CCN(CC)CCc1c2c(nc3ccccc13)C(=O)c1cccnc1C2=O`, the growth inhibition was 84.3% (active) in experiment [1]; 66.3% in experiment [2]; 84% (active) in experiment [3]; 74.4% (active) in experiment [4]; 79.2% (active) in experiment [5]; -21.5% in experiment [6].

As to `O=C(O)C(=O)Cc1cccc(Cl)c1[N+](=O)[O-]`, the growth inhibition is 2.15% in experiment [1]; 5.25% in experiment [2]; 13.4% in experiment [3]; -10.6% in experiment [4]; -4.75% in experiment [5]; 15% in experiment [6].

`CN(C(=O)c1ccccc1)C1CCCC(=O)CC1` (stereo not given): the growth inhibition is -2.35% in experiment [1]; -10% in experiment [2]; 8.25% in experiment [3]; 9.95% in experiment [4]; -13.6% in experiment [5]; -65% in experiment [6].

For `CC[N+](C)(CC)CCOC(=O)C(c1ccccc1)C(O)C1CC=CCC1` (stereo not given), the growth inhibition in experiment [1] is 7.15%; in experiment [2], -6.3%; in experiment [3], -5.65%; in experiment [4], -30.6%; in experiment [5], -1.45%; in experiment [6] it was 2.3%.

On to `O=C(NC(=Nc1ccccc1)SCSC(=Nc1ccccc1)NC(=O)c1ccco1)c1ccco1`, for which the growth inhibition was -5.85% in experiment [1]; -7.9% in experiment [2]; -45.7% in experiment [3]; 12.7% in experiment [4]; -4.7% in experiment [5]; -12.4% in experiment [6].

With `CCN1CCC(O)(C(C(=O)O)c2ccccc2)CC1` (stereo not given), the growth inhibition was 3.45% in experiment [1]; -27% in experiment [2]; -35% in experiment [3]; -28.8% in experiment [4]; -38.7% in experiment [5]; 2.4% in experiment [6].

Turning to `COc1ccc(-c2c3c(n(C4OC(COC(C)=O)C(OC(C)=O)C(OC(C)=O)C4OC(C)=O)c(=S)c2C#N)CCCC3)cc1` (stereo not given), the growth inhibition in experiment [1] is -17.9%; in experiment [2] it was -13.2%; in experiment [3] it was 3.4%; in experiment [4] it was 2.05%; in experiment [5], -1.95%; in experiment [6] it was -5%.

Turning to `CCNc1nc2c(N)ncnc2n1C1OC(CO)C(O)C1O` (stereo not given), the growth inhibition in experiment [1] is 12.8%; in experiment [2], -8.4%; in experiment [3], 6.45%; in experiment [4] it was -3.35%; in experiment [5], -0.1%; in experiment [6] it was -6.6%.

For the compound `COc1cc(-c2nnc3n2NC=C(C(=O)O)S3)cc(OC)c1OC`, the growth inhibition was 6.75% in experiment [1]; 2.45% in experiment [2]; -10.9% in experiment [3]; 5.45% in experiment [4]; 28.2% in experiment [5]; 21.8% in experiment [6].

With `CCCCCC/C(CC(=O)CCC(=O)NCCc1ccccc1)=N\Nc1ccc([N+](=O)[O-])cc1[N+](=O)[O-]`, the growth inhibition is -0.2% in experiment [1]; 14.9% in experiment [2]; -35.5% in experiment [3]; 34.2% in experiment [4]; 11.9% in experiment [5]; -1.7% in experiment [6].

Turning to `CC1(CC2(c3ccccc3)NC(=O)NC2=O)NC(=O)NC1=O` (stereo not given), the growth inhibition was -0.55% in experiment [1]; -19.6% in experiment [2]; 0.9% in experiment [3]; 10.6% in experiment [4]; 11.8% in experiment [5]; 5.65% in experiment [6].

Consider `CNCC(SC)c1ccc(O)c(O)c1` (stereo not given), for which the growth inhibition in experiment [1] is -9.8%; in experiment [2], -14.8%; in experiment [3] it was -20.4%; in experiment [4] it was -15.7%; in experiment [5], -31%; in experiment [6], -2.6%.

Take `NC(N)=N/N=C(\c1ccc(Cl)cc1)C1CC1`: the growth inhibition was 2.7% in experiment [1]; -5.05% in experiment [2]; -11.9% in experiment [3]; -13.2% in experiment [4]; -65.3% in experiment [5]; 10% in experiment [6].

With `Cc1ccc(S(=O)(=O)N(C)C)cc1NC1=NCCO1`, the growth inhibition is -2.55% in experiment [1]; 5.75% in experiment [2]; 7.85% in experiment [3]; -40.4% in experiment [4]; -1% in experiment [5]; -2.6% in experiment [6].

Regarding `OC1C2CCC3C2CC(C(O)(c2ccccc2)c2ccccc2)C13` (stereo not given), the growth inhibition in experiment [1] is -0.2%; in experiment [2] it was -23.6%; in experiment [3], -8.75%; in experiment [4], -13.2%; in experiment [5], -50%; in experiment [6], -15.4%.

For `C[C@@H](O)CO`, the growth inhibition in experiment [1] was 17.8%; in experiment [2], -16%; in experiment [3], 1.7%; in experiment [4], 3.75%; in experiment [5] it was -3.55%; in experiment [6] it was 13.2%.

Consider `CCCOC(=O)/C(C)=C\c1ccccc1`, for which the growth inhibition in experiment [1] was 21%; in experiment [2], 15.9%; in experiment [3], 17.6%; in experiment [4] it was 15.3%; in experiment [5], -0.6%; in experiment [6], 16.9%.
